Out of some 420,000 compounds screened, about 64,000 (15%) were called active. Inconclusive results (about 27%) are left out. The call rests on the fitted dose curve; in most records, active means well fitted inhibition curve with a large enough effect; inconclusive means small, poorly fitted or top-dose-only effect; inactive means flat fitted curve, though single readings scatter. Not all results are given here. Where a call stands in place of a potency, no number is given.
Potency means the concentration at half of the fitted maximal effect.

The experiment in a line: qHTS for Inhibitors of human tyrosyl-DNA phosphodiesterase 1 (TDP1): qHTS in cells in absence of CPT. Further: nearly all actives have a fitted effect of over 55% in size. Particulars: DT40 Tdp1-/- hTDP1 cells, no CPT, ATP luminescence, 48 h; activity change, negative = growth inhibition: at 46.2 µM (top of the series). The method in brief:
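Cells were dispensed at 400 per well, compounds added by pin tool, plates incubated ≥48 hr at 37 °C, then CellTiter-Glo added for 30 min at room temperature before luminescence reading. Line: DT40 Tdp1-/- complemented with hTDP1; camptothecin omitted.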
Regarding `Cc1cnc(CNc2cc(-c3c(C)noc3C)ncn2)cn1`, the Potency entry was “inactive”.

Regarding `CCOCCCNC(=O)c1cn(CC(C)C)c(=O)c2c1c1ccccc1n2C`, the Potency entry was “inactive”.

As to `N#Cc1c(-c2ccc(Cl)cc2)c2c([nH]c1=S)CCCC2`, the Potency entry is “inactive”.

On to `CCOc1ccc(S(=O)(=O)N(CC(=O)O)c2ccccc2)cc1`, for which the Potency result was “inactive”.

For `O=C(NCCCc1ccccc1)C(=O)c1c[nH]c2ccccc12`, the Potency result was “inactive”.

`CC(C)NS(=O)(=O)c1ccc(NC(=O)c2cccnc2)cc1`: the Potency entry is “inactive”.

Regarding `COc1ccc(S(=O)(=O)N(CC(=O)NCc2ccco2)c2ccc(F)cc2)cc1`, the Potency entry is “inactive”.

For the compound `C/C(=N\NC(N)=S)c1cccnc1`, the Potency entry is “inactive”.

Turning to `COc1ccc(NC(=O)NNC(=O)COc2cc(C)c(Cl)c(C)c2)c(OC)c1`, the Potency entry is “inactive”.

`Cc1nnc(SCC(=O)Nc2ncc3c(n2)CC(C)(C)CC3=O)s1`: the Potency result is “inactive”.

For `C=C(Cl)COC(=O)C1C2C=CC(C2)C1C(=O)O` (stereo not drawn), the Potency entry is “inactive”.

Consider `Fc1ccc(OCc2nn3c(Cn4nnc5ccccc54)nnc3s2)cc1`, for which the Potency entry is “inactive”.

Regarding `NS(=O)(=O)c1ccc(NC(=O)COC(=O)c2c3c(nc4ccccc24)/C(=C\c2ccc4c(c2)OCO4)CCC3)cc1`, the Potency was 13 µM (active).

As to `CC12CCC(C(=O)N(CCC#N)CCC#N)(CC1=O)C2(C)C` (stereo not drawn), the Potency result was “inactive”.

Regarding `O=S(=O)(Nc1ccc2cn[nH]c2c1)c1ccccc1`, the Potency entry was “inactive”.

As for `Cn1c(=N)n(CC(O)c2ccccc2)c2ccccc21` (stereo not drawn), the Potency entry is “inactive”.

As to `O=C(NCCCN1CCOCC1)c1ccc(N2CCCC2)c([N+](=O)[O-])c1`, the Potency result is “inactive”.

As for `COc1ccc(NC(=O)CN(C)C(=O)CNC(=O)C2CCCCC2)cc1`, the Potency entry was “inactive”.

For the compound `COc1cccc(N=c2oc3c(C)ncc(CO)c3cc2C(N)=O)c1`, the Potency result was “inactive”.

In the case of `COc1ccc(OC)c(/C=C/C(=O)OCC(=O)Nc2ccc3c(c2)OCCO3)c1`, the Potency is 16.4 µM (active).

Turning to `O=C(COc1ccc([N+](=O)[O-])cc1)Nc1cccc(C(=O)Nc2ccccc2C(=O)O)c1`, the Potency result is “inactive”.

With `Cc1ccc(CN2CCC(CNC(=O)c3cnn(-c4ccccc4Cl)c3C3CCN(C(=O)OC(C)(C)C)CC3)CC2)cc1`, the Potency was 4.61 µM (active).

Consider `CN(C)C(=S)Nc1ccc(Br)cc1Cl`, for which the Potency entry is “inactive”.

Take `COc1cccc(N(CC(=O)NC2CCCC2)C(=O)Cn2nnc(-c3ccc(C)cc3)n2)c1`: the Potency result is “inactive”.

Take `NC(=NC(=O)c1ccccc1)C1=C(O)CCC1=O`: the Potency entry was “inactive”.

With `CN(C)N=Nc1ccc2nc[nH]c2c1`, the Potency result is “inactive”.

As to `CC1(c2ccc3ccccc3c2)NC(=O)N(CC(N)=O)C1=O` (stereo not drawn), the Potency entry was “inactive”.

In the case of `O=C(CCc1nc(CN2CCN(S(=O)(=O)c3ccc(F)cc3)CC2)no1)N1CCCCC1`, the Potency entry was “inactive”.

For the compound `CN(c1ccccc1)S(=O)(=O)c1ccc(Cl)c(C(=O)OCC(=O)NCc2ccco2)c1`, the Potency result is “inactive”.

On to `Cc1ccc(S(=O)(=O)CC(=O)Nc2c(C)n(C)n(-c3ccccc3)c2=O)cc1`, for which the Potency result is “inactive”.

In the case of `Cc1cccc(NC(=S)NCc2ccc3[nH]c4c(c3c2)CCCC4)c1`, the Potency is 18.4 µM (active).

Take `CCOc1cc(N2CCOCC2)c(OCC)cc1NC(=O)c1cc(C)nc2ccccc12`: the Potency is 14.6 µM (active).

On to `COc1ccc(NC(=O)C2CCCN(S(=O)(=O)c3cccc4cccnc34)C2)cc1OC` (stereo not drawn), for which the Potency result was “inactive”.

For the compound `O=C(NCCc1ccc(Cl)cc1)C1CC(=O)N(C2CCCCC2)C1` (stereo not drawn), the Potency result was “inactive”.

Consider `COc1cc(NC(=S)NCc2ccco2)c(OC)cc1Cl`, for which the Potency result is “inactive”.

With `Cc1cc(C)nc(NC(=O)Nc2ccccc2C(F)(F)F)n1`, the Potency was 18.4 µM (active).

`COc1ccc(O)c(C=Nc2cc(C)on2)c1`: the Potency entry was “inactive”.

In the case of `CC(=O)c1nc2ccccc2n1Cc1ccccc1`, the Potency entry was “inactive”.

In the case of `O=c1[nH]n(-c2ccc([N+](=O)[O-])cc2)c(=O)c2ccccc12`, the Potency result was “inactive”.

`COc1ccccc1C(=O)N/C(=C/c1ccc2c(c1)OCO2)C(=O)Nc1cccc(C(=O)O)c1`: the Potency entry is “inactive”.

Turning to `CN1C2CCC1CC(NC(=O)c1ccc([N+](=O)[O-])cc1)C2` (stereo not drawn), the Potency result is “inactive”.

Turning to `Cc1ccc(-c2cc(C(=O)NC3CCN(Cc4ccccc4)CC3)c3ccccc3n2)cc1`, the Potency was 16.4 µM (active).

In the case of `COc1ccc(/C=C/C(=O)Nc2cccnc2)cc1OC`, the Potency entry is “inactive”.

With `C#CCOc1ccccc1/C=C1/C(=O)ON=C1C`, the Potency is 14.6 µM (active).

`COC(=O)c1c(C(=O)OC)c(-c2cccc(C)c2)n2c1CS(=O)C2` (stereo not drawn): the Potency entry is “inactive”.

Turning to `CCOC(=O)c1ccccc1NC(=O)CSc1nc2c(sc(=S)n2CC)c(=O)[nH]1`, the Potency entry is “inactive”.

With `COc1cccc(Nc2ncc3ncc(=O)n(C4CC4)c3n2)c1`, the Potency is 11.6 µM (active).

For the compound `O=C(Nc1nncs1)c1cccc(S(=O)(=O)N2CCCCC2)c1`, the Potency entry is “inactive”.

In the case of `CCOC(=O)c1c(NC(=O)c2cc(-c3ccc(Cl)cc3)on2)sc2c1CCCC2`, the Potency result is “inactive”.

Take `CC(=O)Nc1ccc(S(=O)(=O)Nc2ccc(N3CCCCC3)cc2)cc1`: the Potency was 2.91 µM (active).

For the compound `COCCNC(=O)CN1C(=O)CSc2ncccc21`, the Potency entry was “inactive”.

`CC(=O)Oc1cccc(N2C(=O)CC(Nc3ccc(N4CCOCC4)cc3)C2=O)c1` (stereo not drawn): the Potency result is “inactive”.

Turning to `CN(C(=O)Nc1ccc(Cl)cc1)n1cnc2ccccc2c1=O`, the Potency result is “inactive”.

As to `COc1ccc(C(=O)Nc2c(N)nc(SCC(=O)Nc3ccc(C(C)=O)cc3)[nH]c2=O)cc1`, the Potency result is “inactive”.

For the compound `COc1ccc(S(=O)(=O)N2CCSCC2)cc1`, the Potency entry was “inactive”.

`O=C(O)CCC(=O)N(Cc1ccco1)c1nc(-c2ccccc2)cs1`: the Potency entry is “inactive”.

With `CCC12CN3CC(CC)(CN(C1)C31C(=O)N(C)c3ccc(C)cc31)C2=O` (stereo not drawn), the Potency entry is “inactive”.

`CC1=C(c2ccc(F)cc2)S(=O)(=O)N=C1N1CCC(C(=O)NCCc2ccccc2C)CC1`: the Potency entry is “inactive”.

As to `CC(C)[C@@H]1NC(=O)[C@H](Cc2ccccc2)NC(=O)[C@@H](CC(=O)O)NC(=O)CNC(=O)[C@H](CCCNC(=N)N)NC1=O`, the Potency entry is “inactive”.

With `COc1ccc(S(=O)(=O)N2CCOC2CNC(=O)C(=O)NCc2ccncc2)cc1C` (stereo not drawn), the Potency entry is “inactive”.

On to `COCCCN1C(=O)C(=O)/C(=C(/O)c2ccc(S(=O)(=O)N3CCOCC3)cc2)C1c1ccc(F)cc1` (stereo not drawn), for which the Potency result is “inactive”.

As to `CCN(C(=O)COC(=O)CCOc1cccc(C)c1)c1c(N)n(Cc2ccccc2)c(=O)[nH]c1=O`, the Potency is 18.4 µM (active).

As to `NS(=O)(=O)c1ccc2nc(NC(=O)COc3ccccc3)sc2c1`, the Potency entry was “inactive”.

As for `Cn1cc(CCC(=O)NC2CC2)c2ccccc21`, the Potency result is “inactive”.

For `CCOC(=O)N1CCC(NC(=O)Cn2cc3c(n2)CCCCC3)CC1`, the Potency result was “inactive”.

For the compound `O=C(COC(=O)c1c2c(nc3ccccc13)/C(=C\c1cccs1)CCC2)Nc1ccccc1Cl`, the Potency was 13 µM (active).

On to `COc1ccc2c(c1)C(C)=CC(C)(C)N2C(=O)CNCc1ccc2c(c1)OCO2`, for which the Potency is 20.6 µM (active).

For `Cn1c(=S)sc2ccc3ccccc3c21`, the Potency result is “inactive”.

Consider `CS(=O)(=O)c1cccc(-c2ccc3nncn3c2)c1`, for which the Potency entry was “inactive”.

In the case of `CSc1nsc(SCC(=O)Nc2cc(C(=O)O)ccc2C)n1`, the Potency result is “inactive”.

Regarding `Cc1ccc(C(=O)N/N=C\c2cc(Br)c(Br)o2)cn1`, the Potency is 16.4 µM (active).

As to `CCc1nc(SCC(=O)NNC(=O)c2ccc(C)cc2)c2ccccc2n1`, the Potency result is “inactive”.

For `COc1ccccc1N1CCN(CCCNC(=O)c2cnn(-c3ccccc3Cl)c2C2CCN(C(=O)OC(C)(C)C)CC2)CC1`, the Potency was 5.8 µM (active).

Source of the values: PubChem BioAssay AID686978 (National Center for Advancing Translational Sciences (NCATS), 2013).
